Assay outcomes as filed in PubChem.
ERAP1 inh: human ERAP1 aminopeptidase inhibitors, primary screen, biochemical, single point, plate reader; Endoplasmic reticulum aminopeptidase 1 (Homo sapiens), Q9NZ08; recombinant ERAP1, Leu-AMC fluorescence, 60 min; inhibition, % at 10.7 µM; actives 0.15% (n = 340,000);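 active means mean replicate inhibition of at least 30%, or all replicates individually reaching that 30% level; inactive means mean below 30% and not every replicate reaching it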
RAD52 anneal inh: RAD52 DNA annealing inhibitors, primary screen, biochemical, FRET, single point, set 2 | DNA repair protein RAD52 homolog (Homo sapiens), P43351 | recombinant RAD52 DNA annealing, FRET fluorescence | inhibition, % at 18.7 µM | actives 0.46% (n = 360,000) | AID 651710, 2012;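 active means every replicate showing at least 50% inhibition; inconclusive means mean inhibition at least 50% but not in every replicate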
Target sequence (P43351 whole entry, looked up): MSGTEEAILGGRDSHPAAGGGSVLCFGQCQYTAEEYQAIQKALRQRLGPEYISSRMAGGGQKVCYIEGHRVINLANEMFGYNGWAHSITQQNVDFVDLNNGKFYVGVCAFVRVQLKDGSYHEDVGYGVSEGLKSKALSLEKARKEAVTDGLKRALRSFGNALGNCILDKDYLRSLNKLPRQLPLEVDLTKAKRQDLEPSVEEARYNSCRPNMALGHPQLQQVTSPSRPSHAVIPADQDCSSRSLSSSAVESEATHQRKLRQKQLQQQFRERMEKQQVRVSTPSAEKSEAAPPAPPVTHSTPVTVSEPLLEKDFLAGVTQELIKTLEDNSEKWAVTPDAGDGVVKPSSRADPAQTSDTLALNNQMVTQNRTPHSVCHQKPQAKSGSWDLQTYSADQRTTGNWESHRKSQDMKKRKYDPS
DENV2 CPE rescue: inhibitors of DENV2 cytopathic effect, primary screen, cell-based, plate reader, single concentration; DENV2-infected cells, cytopathic effect rescue; CPE inhibition, % at 9.99 µM; actives 1.7% (n = 350,000); in the data active means CPE inhibition above about 20%, passing the limit was not always enough; inconclusive means no clear call, values can overlap the other calls; tested in BHK-21 cells
AF4-AF9 inh: inhibitors of AF4 peptide binding to AF9, primary screen, biochemical, AlphaScreen, biotin-AF4 peptide, FLAG-AF9, single point. inhibition, % at 10 µM. Protein AF-9 (Homo sapiens), P42568. actives 0.47% (n = 350,000);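 active means every replicate reaching a set inhibition limit, whatever the replicate mean, cut at about 25% in these data; inconclusive means mean inhibition reaches that limit but some replicates miss it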
FGF22 binding: binders of human FGF22 protein, primary screen, FGF22 synaptogenesis inhibitor project, biophysical, thermal shift, single point; Fibroblast growth factor 22 (Homo sapiens), Q9HCT0; recombinant FGF22 thermal shift, SYPRO orange fluorescence; percent of sucrose octasulfate shift, DMSO zero; activity (Tm shift, normalised), % at 9.99 µM; actives 1.5% (n = 340,000); AID 651658, 2012;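 active means mean Tm shift, scaled 0 neutral to 100 positive control, at about 1.3% or above, every replicate too, limit read from the data; inconclusive means no clear call, values can overlap the other calls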
Target sequence (Q9HCT0 whole entry, looked up): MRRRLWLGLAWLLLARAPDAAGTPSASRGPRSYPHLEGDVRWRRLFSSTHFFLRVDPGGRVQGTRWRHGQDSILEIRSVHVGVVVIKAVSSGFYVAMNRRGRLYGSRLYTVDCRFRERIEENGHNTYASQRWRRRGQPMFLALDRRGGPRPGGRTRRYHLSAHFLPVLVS
A number is an active result; n = inactive; u = inconclusive; x = no result given; ! = not confirmed by another sample. Hits are enriched below; roughly 4% of the tested compounds scored in any of these assays.

SMILES	ERAP1 inh	RAD52 anneal inh	DENV2 CPE rescue	AF4-AF9 inh	FGF22 binding
CCCNC(=O)NC[C@@H]1[C@H](c2ccc(C3=CCCCC3)cc2)[C@@H](CO)N1C(C)=O	n	n	n	n	n
O=c1cc(OCc2ccccc2)cc[nH]1	n	n	n	74.8	n
C[C@H](CO)N1C[C@H](C)[C@@H](CN(C)C(=O)c2ccc(F)cc2)Oc2cc(C3=CCCCC3)ccc2S1(=O)=O	n	n	n	n	n
CC(=O)Nc1ccc(S(=O)(=O)Oc2cccc(/C=C3\SC(N)=NC3=O)c2)cc1	n	n	n	n	43.3
CC1(C(=O)NCc2ccccc2)CN(S(C)(=O)=O)CC(=O)N1CCc1ccc(O)cc1 (stereo not given)	n	n	26.0	n	n
COCc1cc(Sc2ccc(OC)cc2)nc(-c2ccccc2)n1	n	n	n	n	n
COC(=O)c1cn(C(=O)c2ccc(OC)c(OC)c2)c2ccccc12	n	n	26	n	n
COCC(=O)Nc1ccc2c(c1)OC[C@H](C)NC[C@@H](C)[C@@H](OC)CN(C)C2=O	n	n	24.1	n	n
Cc1cccc(C)c1NC(=O)C(C1CC1)n1c(-c2ccc(=O)[nH]c2)nc2ccccc21 (stereo not given)	n	n	n	n	n
COc1cccc(CN2CC3(CN(C(C)=O)C3)c3c(n(C)c4cc(OC)ccc34)[C@H]2CO)c1	n	n	n	n	n
C[C@@H]1CCCCO[C@H](CN(C)CC2CCCCC2)[C@H](C)CN([C@H](C)CO)C(=O)c2cc(NC(=O)Nc3cccc4ccccc34)ccc2O1	n	n	n	n	1.3
CCCNC(=O)Nc1ccc2c(c1)OC[C@H](C)N(C(=O)c1ccccc1F)C[C@@H](C)[C@H](OC)CN(C)C2=O	n	n	40.1	n	n
C[C@@H]1CCCCO[C@H](CN(C)C(=O)Nc2ccc(C(F)(F)F)cc2)[C@@H](C)CN([C@@H](C)CO)C(=O)c2cc(NC(=O)Cc3ccccc3)ccc2O1	x	x	42	x	n
COc1ccccc1C(=O)C1CCCN(C(=O)c2cc(C(C)C)no2)C1 (stereo not given)	n	n	n	n	n
COc1ccc(-c2cnc3c(NC(C)=O)cc(-c4ccccc4OC)cn23)cc1OC	n	n	30.1	n	n
C[C@H]1CCCCO[C@H](CN(C)Cc2ccc(C(F)(F)F)cc2)[C@@H](C)CN([C@@H](C)CO)C(=O)c2cc(NC(=O)c3ccccc3)ccc2O1	n	n	n	n	n
COc1ccc(/C=C2\C(=O)NCC(=O)N2C)cc1	86.2	n	n	n	n
CC=Cc1ccc2n(c1=O)C[C@H]1[C@H](CO)[C@@H](C(=O)NCCC)[C@@H]2N1Cc1ccccc1 (mixture of isomers)	n	n	n	n	n
C/C=C/c1ccc([C@@H]2[C@@H](CO)N(C(C)=O)C23CN(C(=O)NC2CCCC2)C3)cc1	n	n	n	n	x
CCCCc1c(-c2ccccc2OC)ncn1CCc1ccccc1Cl	n	n	32	n	n
O=C(O)c1ccc(CNCc2cc(Cl)ccc2O)cc1	x	n	n	n	n
C[C@@H]1CN([C@H](C)CO)C(=O)Cc2cc(NS(=O)(=O)c3cn(C)cn3)ccc2O[C@@H]1CN(C)Cc1ccccc1	n	n	n	n	n
C[C@H]1CN([C@@H](C)CO)C(=O)c2cccc(NC(=O)CCCCCC(=O)Nc3ccccc3N)c2O[C@H]1CN(C)C(=O)NC1CCCCC1	n	n	n	n	n
Cc1ccccc1S(=O)(=O)N1CCCCN2[C@H](C1)[C@@H](c1ccc(-c3cncnc3)cc1)[C@@H]2CO	n	n	n	n	n
O=[N+]([O-])c1cccc(S(=O)(=O)Nc2cccc(-c3ccc(N4CCCC4)nn3)c2)c1	n	n	u	n	n
SMILES	ERAP1 inh	RAD52 anneal inh	DENV2 CPE rescue	AF4-AF9 inh	FGF22 binding
CCOc1cc(/C=N/NC(=O)c2cccnc2)ccc1OCC(N)=O	n	n	n	n	n
CN1C(C(=O)Nc2cccc(O)c2)=CC(c2cccs2)=NS1(=O)=O	n	n	n	26.8	n
CCOC(=O)c1c(C)c(C(=O)N2CCN(c3ccccc3)CC2)c(C)n1C	n	n	n	n	n
O=C(Nc1ccc(F)cc1)N1CC(=O)N2[C@H](CO)[C@H](c3ccc(C#Cc4ccc(F)cc4)cc3)[C@@H]2C1	n	n	n	n	x
CNC(=O)C[C@H]1CC[C@@H]2[C@@H](COc3ccc(NC(=O)Nc4cc(C)cc(C)c4)cc3C(=O)N2C)O1	n	n	n	n	n
N#Cc1ccc(-c2ccc(OCC(=O)NN=Cc3ccncc3)cc2)cc1	n	n	30	n	n
CCCC#Cc1ccc([C@H]2[C@@H](CO)N3C(=O)CN(C(=O)CN4CCOCC4)C[C@H]23)cc1	n	n	n	n	x
Cc1cc(C)cc(N(CC(=O)NCc2ccco2)S(=O)(=O)c2c(C)noc2C)c1	x	n	41.0	n	n
COC(=O)NC1(C(F)(F)F)C(=O)Nc2c1c(=O)n(C)c(=O)n2C (stereo not given)	n	n	n	n	43
CN(C)CC/C=C1/c2ccccc2Sc2ccc(Cl)cc21	n	n	n	26.9!	n
Cc1ccc(S(=O)(=O)N[C@@H]2CC[C@@H](CCNC(=O)CN3CCOCC3)O[C@@H]2CO)cc1	n	n	n	n	n
C[C@H](CO)N1C[C@H](C)[C@H](CN(C)C(=O)Cc2ccccn2)Oc2ncc(C#CC3CCCCC3)cc2C1=O	x	n	n	x	n
CCn1nc(C)c(/C=C/C(=O)Nc2ccc(C)cc2C)c1C	n	n	89	n	x
C[C@H](CO)N1C[C@H](C)[C@@H](CN(C)S(=O)(=O)c2ccccc2)OCCCC[C@H](C)Oc2ccc(NS(=O)(=O)c3ccccc3)cc2C1=O	n	n	n	n	n
CCOc1ccc(N(CC(=O)NC2CCCCC2)C(=O)CNC(=O)c2cccs2)cc1	n	n	33	n	n
COc1ccc(CCNC(=O)CN(c2cc([N+](=O)[O-])ccc2OC)S(C)(=O)=O)cc1	n	n	n	n	43.5
CC1CCCCN1C(=O)CCc1nnc(Cc2c[nH]c3ccccc23)o1 (stereo not given)	n	n	n	n	43.7
COc1ccc2c3c(n(C)c2c1)[C@@H](CO)NCC31CN(CC2CC2)C1	n	56.1	u	n	n
CC(=O)Cn1ncc(N2CCCCC2)c(Cl)c1=O	n	n	n	n	n
CCCNC(=O)Nc1ccc2c(c1)OC[C@@H](C)N(C)C[C@@H](C)[C@H](OC)CN(C)C2=O	n	n	n	n	n
CC(C)[C@H]1CC[C@@H](C)C(C(=O)c2ccccc2)C1=O (stereo not given in full)	n	n	x	57.6	n
COC(=O)Cc1c(C)c2ccc(O)c(CNCc3ccc(OC)c(OC)c3)c2oc1=O	97	n	n	n	n
